Measured values taken from PubChem BioAssay (NCATS).
Unmarked numbers belong to inactive results. Records with an inconclusive call do not appear. A call without a number means that no potency is given here. Activity calls are given as the source filed them. The call rests on the fitted dose curve; in most records, active means well fitted curve in the direction sought with a large enough effect; inconclusive means small, poorly fitted or top-dose-only effect, or another doubt; inactive means no such curve, though single readings can be large; an effect the other way counts as inactive or inconclusive.

Columns and labels:
[1] = test system: Zika virus NS2B-NS3 protease (linked construct); test: Primary screen NINDS Rhodamine qHTS for Zika virus inhibitors (AID 1347160); further: nearly all actives have a fitted effect of over 55% in size; further: potency means the concentration at half of the fitted maximal effect
In short: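 Rhodamine110-peptide cleavage (1.5 µM substrate) by 25 nM linked NS2B-NS3 enzyme at pH 8.0 (Tris, Tween 20), after 15 min RT preincubation with compounds; 15-min fluorescence change normalized to controls and Hill-fitted.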

[2] = OV-KATE Cancer Cell Toxicity qHTS against the NCATS CANVASS Library (AID 1347345)
In short: (§1)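 Following a 4 h pre-incubation of 1000 seeded cells, compounds were pinned in an 11-pnt dilution series and left for 72 h; viability then came from CellTiter-Glo.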

[3] = HPAF-II Cancer Cell Toxicity qHTS against the NCATS CANVASS Library (AID 1347346); further: series mostly up to about 38 µM; nearly all actives have a fitted effect of over 55% in size
In short: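 Cytotoxicity read-out was CellTiter-Glo luminescence after 72 h at 37 degrees C exposure of HPAF-II cells (1000/well) to compounds in an 11-point titration.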

[4] = UWB1.289 Cancer Cell Toxicity qHTS against the NCATS CANVASS Library (AID 1347347); further: series mostly up to about 38 µM; nearly all actives have a fitted effect of over 60% in size
In short: as §1

[5] = OV-SAHO Cancer Cell Toxicity qHTS against the NCATS CANVASS Library (AID 1347348); further: series mostly up to about 38 µM; nearly all actives have a fitted effect of over 55% in size
In short: as §1

[6] = U-118MG Cancer Cell Toxicity qHTS against the NCATS CANVASS Library (AID 1347351); further: series mostly up to about 38 µM
In short: as §1

[7] = COV-362 Cancer Cell Toxicity qHTS against the NCATS CANVASS Library (AID 1347352); further: series mostly up to about 38 µM
In short: (§2)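 Toxicity was measured as CellTiter-Glo luminescence after 72 h exposure to an 11-point compound series. Compound was added to 1000 cells/well 4 h after seeding.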

[8] = A2780 Cisplatin Sensitive Ovarian Cancer Cell Toxicity qHTS against the NCATS CANVASS Library (AID 1347353); further: nearly all actives have a fitted effect of over 60% in size
In short: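 Cisplatin-sensitive A2780 ovarian cells (750/well) received compound in 11 concentrations, and were incubated 72 h at 37 °C. ATP content was measured by ATPLite luminescence; bortezomib served as control.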

[9] = UWB1.289-WTBRCA1 Cancer Cell Toxicity qHTS against the NCATS CANVASS Library (AID 1347354)
In short: as §2

[10] = HPAF-II 24hr Apoptosis Induction qHTS against the NCATS CANVASS Library (AID 1347356)
In short: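 Caspase-Glo 3/7 luminescence, read after 15 min room-temperature development, measures apoptosis in HPAF-II cells treated 24 h at 37 degrees C with an 11-point concentration series; 500 cells/well; doxorubicin control.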

[11] = HEK293 24hr Apoptosis Induction qHTS against the NCATS CANVASS Library (AID 1347359)
In short: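 HEK293 cells (500/well, DMEM + 10% FBS) were exposed to compounds in an 11-point series for 24 hours at 37 degrees C, then caspase-3/7 activity was read by Caspase-Glo DEVD luciferase luminescence after 15 min.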

[12] = HEK293 12hr Apoptosis Induction qHTS against the NCATS CANVASS Library (AID 1347361)
In short: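 Luminescent caspase-3/7 signal, proportional to enzyme activity, was recorded from HEK293 cultures in DMEM + 10% FBS treated for 12 hours with titrated natural products (11 points). Doxorubicin (0.1nM - 4uM) served as control.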

[13] = test system: NAD(P)H diaphorase (Clostridium kluyveri); test: Diaphorse counterscreen qHTS: Assay Interference Panel against the NCATS CANVASS Library (AID 1347362)
In short: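 Clostridium kluyveri diaphorase in PBS with 0.01% Tween-20 was preincubated 15 min at room temperature in the dark with compounds (11-point series). Resorufin fluorescence (ex 525/20, em 598/25) was read 5 min after adding resazurin/NADH.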

[14] = qHTS for ATAD5 Agonist screened against the NCATS CANVASS Library (AID 1347367);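 further: luciferase reporter driven by ATAD5 which rises upon DNA damage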
In short: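 Genotoxicity was scored as increased ATAD5-luciferase luminescence in HEK293T after 16hr of exposure, with cell viability measured by fluorescence beforehand in the same well.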

[15] = MCF7 Cancer Cell Toxicity qHTS against the NCATS CANVASS Library (AID 1347369)
In short: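 This 72 hr qHTS scored MCF7 viability by CellTiterGlo luminescence, with 500 cells/well; bortezomib titration ran as control.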

[16] = J3T Cancer Cell Toxicity qHTS against the NCATS CANVASS Library (AID 1347371)
In short: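 Cytotoxicity read as CellTiterGlo ATP luminescence after 72 h incubation (37C, 5% CO2) of J3T canine glioma cells (500/well) with an 11-point compound series.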

[17] = qHTS for Hypoxia signaling pathway (HIF-1) agonists against the NCATS CANVASS Library (AID 1347375)
In short: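 Beta-lactamase reporter under HRE control in ME-180 cells; compounds (11-point qHTS series) added after 5 hrs plating, then 17 hrs at 37C. FRET substrate read after 2 hr; same-well CellTiter-Glo luminescence gave viability and normalization.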

[18] = qHTS for Inflammasome Signaling Inhibitors: IL-1-beta AlphaLISA screen against the NCATS CANVASS Library (AID 1347379);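 further: human THP-1 cells primed with LPS then triggered with ATP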
In short: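 Secreted IL-1B from human THP-1 cells quantified by AlphaLISA 16 hr after compound addition (final up to 57.5 uM). A 1 hr compound pretreatment preceded inflammasome activation with 250 ng/mL LPS plus 1.25 mM ATP (final).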

[19] = Vero-766 cells viability qHTS against the NCATS CANVASS Library: Counterscreen for Zika virus inhibition assay (AID 1347394); further: series mostly up to about 46 µM; nearly all actives have a fitted effect of over 60% in size
In short: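 Counterscreen for toxicity: Vero 766 cells exposed 72 h to an 11-point compound series, viability by CellTiter-Glo.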

[20] = qHTS for inhibitors of Wild type Zika virus screened against the NCATS CANVASS Library (AID 1347396);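 further: ATP luminescence of surviving cells so rescue from viral cell killing; series mostly up to about 46 µM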
In short: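 Luminescent CellTiter Glo read-out of virus-induced cytotoxicity, 72 h post-infection, in Vero 766 cells. Compounds were tested at 11 concentrations; uninfected, vehicle-treated wells defined 100% inhibition.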

SMILES	Potency [1]	Potency [2]	Potency [3]	Potency [4]	Potency [5]	Potency [6]	Potency [7]	Potency [8]	Potency [9]	outcome [10]	Potency [11]	Potency [12]	Potency [13]	Potency [14]	Potency [15]	Potency [16]	Potency [17]	Potency [18]	Potency [19]	Potency [20]
CCC1=C2CCCN3C(=O)O[C@H]([C@H]1OC(C)=O)[C@H]23	inactive	inactive	inactive	inactive	inactive	inactive	inactive	inactive	inactive	inactive	inactive	inactive	inactive	inactive	inactive	inactive	inactive	inactive	inactive	inactive
O=C(O)[C@@]12COC3(O)C1CCN1CC[C@H]3[C@@H]1c1c2[nH]c2ccccc12	inactive	inactive	inactive	inactive	inactive	inactive	inactive	inactive	inactive	inactive	inactive	inactive	inactive	inactive	inactive	inactive	inactive	inactive	inactive	inactive
COc1cc(O)c2c3c(c(O)cc(C)c13)C(=O)OC2	22 µM (active)	inactive	inactive	inactive	inactive	inactive	inactive	inactive	inactive	inactive	inactive	inactive		inactive	inactive	inactive	inactive	inactive	inactive	inactive
